LASV entry inh = inhibitors of Lassa virus binding or cell entry; Lassa virus pseudotype entry inhibition, cell reporter; Potency, µM (titrated, usually from 37.9 µM), most hits filed as inhibitors; hit rate 1.2% among 300,000; calls by dose curve; tested in HEK293 cells; further: nearly all actives have a fitted effect of over 50% in size
HCMV inh = blocks human cytomegalovirus replication; activity change, negative = inhibition, % at 57.5 µM; AID 1259415; HFF cells, HCMV-luciferase reporter, 72 h; stronger effect = lower value; hit rate 4.5% among 410,000; in the data active means activity change below about -60%; inconclusive means no clear call, values can overlap the other calls; inactive means above about -39%
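Luciferase read-out from HCMV-luciferase-infected HFFs (MOI 1 PFU/cell) 72 h post infection at 37C; compounds added after 16 h cell attachment; activity normalized between buffer-only basal and Salinomycin (10uM) inhibitor controls.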
VACV Venus inh = inhibitors of vaccinia virus (Venus reporter); Vaccinia virus Venus reporter expression, fluorescence; Potency, µM (top dose mostly 36.5 µM), actives largely listed as inhibitors; hit rate 0.46% among 330,000; calls by dose curve; tested in A549 cells; further: nearly all actives have a fitted effect of over 30% in size
VACV mCherry inh = vaccinia inhibition (mCherry reporter). Vaccinia virus mCherry reporter infection, fluorescence. Potency, µM (titrated, usually from 36.5 µM), actives largely listed as inhibitors. hit rate 0.63% among 310,000. AID 720579; calls by dose curve; tested in A549 cells; further: nearly all actives have a fitted effect of over 35% in size
FMDV antiviral = foot and mouth disease virus antiviral activity. FMDV antiviral cell-based qHTS. Potency, µM (top dose mostly 57.9 µM), most hits filed as inhibitors. hit rate 1.2% among 410,000. AID 1159524; calls by dose curve; tested in HEK293T cells; further: read-out not given here; nearly all actives have a fitted effect of over 45% in size
MARV entry inh = blocks Marburg virus binding to or entry into cells; Marburg virus pseudotyped entry inhibition, cell reporter; hit rate 1.8% among 300,000; Potency, µM (doses to about 37.8 µM), actives largely listed as inhibitors; calls by dose curve; tested in HEK293 cells
A number is an active result; n = inactive; u = inconclusive; x = no result given. In the library only some 6.5% were active in any assay of this set; here they are far more common.

SMILES	LASV entry inh	HCMV inh	VACV Venus inh	VACV mCherry inh	FMDV antiviral	MARV entry inh
NC(N)=NC(N)=Nc1ccc2ccccc2c1	x	-69.3	x	x	n	x
CC[N+]12CCC(CC1)C(=C(c1ccccc1)c1ccccc1)C2	n	-61.1	n	n	n	n
O=C(NCc1ccco1)c1ccc2c(c1)N(Cc1ccccc1F)C(=O)c1ccccc1S2(=O)=O	n	-66	n	n	n	n
COc1ccc(CNC(=O)CN2CCC(NC(=O)c3ccccc3C)CC2)cc1	x	n	n	n	n	u
Cc1ccnc(Nc2nc(-c3ccccc3)cs2)c1	x	n	x	x	n	x
c1c2c(cc3sc(N4CCCCC4)nc13)OCO2	6.3µM	n	n	n	n	u
Cn1nc(-c2ccc(C(=O)Nc3ccc(F)cc3)cc2)c2ccccc2c1=O	u	n	n	n	39.8µM	u
Cc1cccc(OCC(O)Cn2c(=N)n(Cc3ccccc3)c3ccccc32)c1 (centres undefined)	x	n	x	x	u	x
CC(C)c1ccc(/C=N/N2CCN(c3ccccn3)CC2)cc1	n	-63	n	n	n	u
COc1cc2c(cc1OC)C(c1cc3cc(OC)c(OC)cc3[nH]c1=O)N(C(=O)C1CC1)CC2 (centres undefined)	25.9µM	n	x	x	n	13µM
COc1ccc(-c2nc(CN3CCN(Cc4ccccc4)CC3)c(C)o2)cc1	x	n	x	x	n	x
CC(=O)Nc1cccc(-c2csc(Nc3ccc(Cl)cn3)n2)c1	x	n	u	n	n	x
O=c1[nH]c2ccccc2n1C1CCN(C(CCc2ccccc2)c2nnnn2Cc2ccccc2)CC1 (centres undefined)	x	-103	11µM	u	35µM	x
O=S1(=O)C[C@H](N2CCN(CC3CC3)CC2)[C@@H](COCc2ccccc2)N1	x	u	n	n	n	u
Cc1cc(Br)ccc1NC(=O)COC(=O)c1ccccc1OCC(N)=O	x	x	n	n	x	x
N#Cc1ncc(-c2ccc3c(c2)OCCOCCOCCOCCO3)nc1C#N	u	-73	n	n	40µM	u
COC(=O)c1[nH]c2cc(C)ccc2c1NC(=O)CN1CCOCC1	n	n	n	n	n	u
CCOc1ccccc1NC(=S)/C(=C(\[O-])c1ccc2c(c1)OCCO2)[n+]1ccc(CC)cc1	n	n	x	x	n	7.3µM
Cc1cnc(C)c(N2CCN(Cc3nc(-c4ccc(C)o4)oc3C)CC2)n1	n	u	n	n	n	n
CCc1c(C)nc2ncnn2c1NCCc1ccc(OC)c(OC)c1	n	-73	x	x	u	n
CN1CCN(c2ncc3nc(-c4cccs4)c(=O)n(CCC#N)c3n2)CC1	x	x	x	x	n	x
CCN(C)C1CN(Cc2cn(Cc3ccc(OC)cc3)nn2)S(=O)(=O)C1 (centres undefined)	x	n	n	n	n	x
CC(=O)Nc1ccc(-c2csc(Nc3cc(C)ccn3)n2)cc1	u	-61	n	n	u	u
CC(=O)Nc1ccc(-c2csc(Nc3ccc(Cl)cn3)n2)cc1	n	-61	u	n	25µM	u
N/C(Cc1ccc([N+](=O)[O-])cc1)=N\OC(=O)COc1ccccc1Cl	n	-102	n	n	n	n
SMILES	LASV entry inh	HCMV inh	VACV Venus inh	VACV mCherry inh	FMDV antiviral	MARV entry inh
CCC1CCC(N2CCN(c3ccc([N+](=O)[O-])cc3)CC2)CC1 (centres undefined)	n	n	n	n	n	u
Cc1cccc(NC(c2ccccc2F)c2ccc3ccc(C)nc3c2O)n1 (centres undefined)	n	n	n	u	n	x
CCCCCCCCN(CCCCCCCC)c1ccc(/C=C/c2ccnc3ccccc23)cc1	x	x	n	n	x	x
NC1(C(=O)O)CCCc2ccc(N(CCCl)CCCl)cc21 (centres undefined)	u	-63	n	n	n	10µM
COc1ccc(C2C(C#N)=C(N)Oc3cc(N)ccc32)cc1 (centres undefined)	x	n	x	x	n	x
COc1ccc(NC2Oc3cc4c(cc3C(c3cc(OC)c(OC)c(OC)c3)C2C)OCO4)cc1 (centres undefined)	u	-77	u	u	n	u
CCOCc1cc(=O)[nH]c(SC)n1	x	-60	n	n	n	x
C=C1C(=O)O[C@H]2C[C@@H](C)[C@@H]3C=CC(=O)[C@@]3(C)C[C@H]12	x	-99.1	u	u	25.1µM	x
